Bioassay records deposited in PubChem BioAssay by National Center for Advancing Translational Sciences (NCATS).
Sm TGR block – inhibitors of Schistosoma mansoni thioredoxin glutathione reductase; Potency, µM (doses to about 114 µM), hits mostly inhibitors; 3% of 360,000 active; AID 485364; Q962Y6; purified TGR, DTNB reduction, TNB absorbance 405 nm; further: nearly all actives have a fitted effect of over 60% in size
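Kinetic colorimetric format: TGR-catalysed, NADPH-driven DTNB reduction monitored via TNB absorbance. Enzyme dispensed at 20 nM; compound exposure 15 min at room temperature before reaction start.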
Shiga toxin inh – inhibitors of Shiga toxin in Vero cells | Vero cells, Shiga toxin protein synthesis inhibition reporter | inhibition, % at 38.7 µM | 9.2% of 290,000 active | AID 2315; in the data active means inhibition mostly above about 28%, no sharp cut-off; inactive means mostly below about 43%
CHX counter – counter-screen for Shiga toxin inhibitors: cycloheximide protein synthesis inhibition; 12% of 300,000 active; cell reporter, cycloheximide protein synthesis inhibition counterscreen; AID 2314; max response, %; in the data active means max response mostly above about 13%, no sharp cut-off; inactive means mostly below about 14%; further: read at 38.3 µM for the half of the compounds with a filed dose
FBPA Giardia inh – Giardia lamblia aldolase inhibition; A8B2U2; purified Giardia FBPA; Potency, µM (top dose mostly 59.6 µM), most hits filed as inhibitors; 0.71% of 290,000 active; AID 2451; further: nearly all actives have a fitted effect of over 55% in size
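Giardia FBPA (40 nM reagent) was preincubated 10 min at RT with compound (up to 57.5 uM final), then substrate plus GAPDH/TPI/NAD/arsenate coupling system with diaphorase/resazurin was added; resorufin fluorescence (525/598 nm) was read after 20 min.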
LmPK inh – blocks Leishmania mexicana pyruvate kinase activity; 0.37% of 290,000 active; AID 1721; Potency, µM (top dose mostly 57.5 µM), actives largely listed as inhibitors; purified LmPK, Kinase-Glo ATP luminescence, 1 h; Q27686
Target sequence (Q27686 whole entry, looked up): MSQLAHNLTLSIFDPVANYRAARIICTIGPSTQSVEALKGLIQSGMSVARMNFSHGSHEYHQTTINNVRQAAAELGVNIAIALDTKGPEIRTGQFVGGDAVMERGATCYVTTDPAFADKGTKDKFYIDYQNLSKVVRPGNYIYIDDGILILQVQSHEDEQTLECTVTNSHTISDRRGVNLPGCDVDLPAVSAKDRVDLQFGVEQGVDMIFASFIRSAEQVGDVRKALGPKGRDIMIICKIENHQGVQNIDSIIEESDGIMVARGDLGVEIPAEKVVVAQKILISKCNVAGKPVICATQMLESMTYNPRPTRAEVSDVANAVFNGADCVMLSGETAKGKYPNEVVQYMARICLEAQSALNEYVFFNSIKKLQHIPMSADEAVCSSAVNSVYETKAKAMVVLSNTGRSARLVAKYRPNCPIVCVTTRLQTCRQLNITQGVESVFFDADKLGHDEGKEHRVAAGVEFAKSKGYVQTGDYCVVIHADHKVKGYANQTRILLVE
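In 50 mM imidazole pH 7.2 with 7 mM MgCl2, LmPK (0.1 nM) turned over PEP (0.5 mM) and ADP (0.1 mM) for 1 h at room temperature. Luciferase read-out of ATP.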
TbPYK inhibitor – T. brucei pyruvate kinase inhibition; Potency, µM (highest dose often 76.8 µM), usual class: inhibitors; Q57TT1; 0.12% of 410,000 active; AID 624173; TbPYK enzyme, Kinase-Glo Plus ATP luminescence, 45 min; further: nearly all actives have a fitted effect of over 50% in size
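Screened from lowest to highest concentration, compounds were pinned into TbPYK/substrate mixtures, and ADP (130 uM final) was added. Plates sat at room temperature for 45 min prior to Kinase-Glo Plus detection by luminescence.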
Hits are given with their value; . = inactive; ? = inconclusive; / = not tested or not shown; [ ] = dose if it differs, or a comment. Shown is part of a subset that was picked to be rich in hits. Unless noted, the call rests on the fitted dose curve; in most records, active means well fitted curve in the direction sought with a large enough effect; inconclusive means small, poorly fitted or top-dose-only effect, or another doubt; inactive means no such curve, though single readings can be large; an effect the other way counts as inactive or inconclusive.

SMILES	Sm TGR block	Shiga toxin inh	CHX counter	FBPA Giardia inh	LmPK inh	TbPYK inhibitor
CC1CCN(C(=S)NC(=O)c2ccc(C(C)(C)C)cc2)CC1	.	.	.	.	.	.
O=c1c2nc(Br)n([C@@H]3O[C@@H]4CO[P@@](O)(=S)O[C@H]4[C@H]3O)c2nc2[nH]c(-c3ccccc3)cn12	/	.	.	.	/	/
Fc1ccc(NC(=S)Nc2ccc(Cl)cc2Cl)cc1	25.1µM	.	21.6	.	.	.
COc1ccc(C(=O)Nc2nnc(C3=COCCO3)o2)cc1	.	.	.	/	.	.
Cc1ccc(C(=O)NCC(c2ccc3c(c2)OCO3)N2CCN(C)CC2)cc1C (centres undefined)	.	/	/	/	/	.
CCCN(CC1CC1)C(=O)CCc1nnc(CCc2c[nH]c3ccccc23)o1	.	.	.	.	.	.
Cc1ccc(S(=O)(=O)Nc2ccc3c(c2)OCCO3)cc1C	.	91.6	63.4	.	.	.
Cc1ccc(S(=O)(=O)NNC(=S)NC(=O)c2ccc([N+](=O)[O-])cc2)cc1	7.9µM	.	.	?	.	.
NC(=O)CC[C@H](NC(=O)c1ccc(Cl)cc1)C(=O)NNC(=O)COc1cccc(Br)c1	/	/	/	/	/	.
O=C1N(Cc2ccc(F)cc2)CCN1c1ccc(F)cc1	.	57.7	29.3	.	.	.
N/C(=N\c1nc2ccccc2o1)NC(=O)c1cccc(Br)c1	.	.	.	.	.	.
CC(C)c1ccc(N(C(=O)CNC(=O)c2ccco2)C(C(=O)NC2CCCC2)c2ccncc2)cc1 (centres undefined)	.	.	.	.	.	.
COc1ccc(S(=O)(=O)Cc2ccc(C(=O)N3CCN(c4cc(C)ccc4C)CC3)o2)cc1	.	.	14	.	.	.
CN(CC(=O)Nc1ccc(F)cc1)C(=O)c1ccc(-c2ccc(F)cc2)o1	/	/	/	/	/	.
CCOc1cc(C(=O)Nc2cccc(OCC(=O)N3CCOCC3)c2)cc(OCC)c1OCC	.	.	.	.	.	.
COc1ccccc1C(=O)N/C(N)=N/c1nc2ccccc2o1	.	37	.	.	.	.
O=C(NCCc1ccc(Cl)cc1)c1ccc2nc[nH]c2c1	.	.	.	.	.	.
COc1ccc(OC(C)c2nc3ccccc3[nH]2)cc1 (centres undefined)	.	/	/	/	/	.
COc1cc(NC(=O)c2cc([N+](=O)[O-])ccc2N2CCOCC2)ccc1NC(=O)c1ccco1	.	.	.	/	.	.
O=C(Nc1ccc(CSc2ccccc2)cc1)c1ccco1	.	96	46	/	.	.
OC(COc1ccc(OCC(O)CN2CCCCC2)cc1)CN1CCCCC1 (centres undefined)	.	/	.	.	.	.
COC(=O)N1C(=O)[C@@](CC(C)C)(c2ccccc2)N1C(=O)OC	3.55µM	.	15.5	.	.	/
CNC[C@H](O)c1ccc(O)c(O)c1	14µM	.	.	18µM	.	.
Cc1ccc(NC(=S)NCc2cccnc2)cc1	?	.	.	.	.	.
O=C(CCN1C(=O)C2C3C=CC(C3)C2C1=O)Nc1ccc2ncccc2c1 (centres undefined)	.	64.3	45.4	.	.	.
SMILES	Sm TGR block	Shiga toxin inh	CHX counter	FBPA Giardia inh	LmPK inh	TbPYK inhibitor
NC(=S)N/N=C\c1ccccc1OCc1ccccc1	.	.	.	.	.	.
Cc1ccc(S(=O)(=O)Cc2ccc(C(=O)NCCc3ccc(Cl)cc3)o2)cc1	.	/	/	/	/	.
COc1cccc(C(=O)COc2ccc(NC(=O)c3ccccc3)cc2)c1	.	.	16.1	.	.	.
O=C1CCCc2[nH]c(=O)c(-c3nc(-c4cccc([N+](=O)[O-])c4)cs3)cc21	.	/	/	/	/	.
COc1cccc(CN2CC=C(c3ccc(F)cc3)CC2)c1	.	.	.	?	.	.
N#Cc1c(/N=C/c2cccs2)sc2c1CCCCC2	.	86	35	.	?	.
CCOC(=O)Oc1ccc2c(=O)c(Oc3cc(C)cc(C)c3)coc2c1	.	.	.	.	.	.
COc1cccc2c1O/C(=N\O)C(C(=O)Nc1ccc(C)cc1)C2 (centres undefined)	.	.	13	.	.	.
O=C(N/N=C/c1cccc(OC(=O)N2CCOCC2)c1)c1cccs1	.	.	27	.	.	.
C/C=C\C1=CCCC1Nc1ncnc2ccc(-c3c(C)noc3C)cc12 (centres undefined)	/	.	.	.	/	/
CC1(c2ccc(F)cc2)OC(=O)c2c1ccc1ccccc21 (centres undefined)	/	/	/	/	/	.
Cc1nc2ccccc2n1Cc1n[nH]c(=S)n1-c1ccc(Cl)cc1	.	.	.	.	.	?
O=C1c2ccccc2NC(c2ccc(Br)o2)N1O (centres undefined)	11.2µM	/	/	/	/	.
COC(=O)N/N=C\c1cccc(OC(=O)c2cccs2)c1	.	.	.	.	.	.
Cc1ccc(OCC(=O)NCc2cccs2)cc1	.	29	27	.	.	/
COc1cccc(CNC(=O)CCC2CCCN(C(=O)c3ccc(OC)o3)C2)c1 (centres undefined)	.	59.9	22.3	.	.	.
CCOc1ccc(-n2nc(CO)c(C(=O)NCc3cccs3)n2)cc1	.	/	/	/	/	.
COc1ccc(/C=N/NC(=O)c2ccn[nH]2)cc1COc1ccc(F)cc1	.	.	21	.	.	.
COc1ccc(CNC(=O)C(=O)Nc2ccc(OC)cc2OC)cc1	.	/	/	/	/	.
Cc1ccccc1CNC(=O)Cn1ccc2cc(S(=O)(=O)N3CCCCC3)ccc21	.	/	/	/	/	.
CCC(=O)N/C(N)=N/c1nc2ccccc2o1	.	85	61	.	.	.
O=C(NN=C1CCCC1)c1ccccc1[N+](=O)[O-]	.	.	.	.	.	.
